{
  "source": "PubChem BioAssay (Tox21)",
  "note": "Records with an inconclusive call do not appear. A number with no mark means an inactive call. Calls of active or inactive are those of the source. Calls follow the shape of the full dose curve. % is scaled to controls: 0 for no effect and ±100 for the full control effect.",
  "data": [
    {"experiment": "cAMP Responsive Elements (CRE) small molecule agonists, cell-based qHTS assay (AID 1963590)", "details": "CRE-bla HEK293T, beta-lactamase FRET ratio, 3 h; series mostly up to 92.4 µM; activation: at the top concentration", "description": "U.S. Tox21 Program National Center for Advancing Translational Sciences [NCATS] Division of Preclinical Innovation [DPI] U.S. Environmental Protection Agency [EPA] National Institutes of Environmental Health Sciences [NIEHS] National Toxicology Program [NTP] U.S. Food and Drug Administration [FDA] Tox21 Assay Overview: CREB (cyclic-AMP Responsive Element Binding Protein) is a cellular transcription factor. It binds to certain DNA sequences called cAMP Responsive Elements (CRE) and regulates the transcription of the genes. […] This cell line can be used to find agonists/antagonists of the cyclic AMP signaling pathway. The activation of the report gene under culture conditions can be detected by fluorescence intensity. This cell line has been used to screen the Tox21 10K compound library to identify agonists that induce oxidative stress.\nTox21 Assay Protocol Summary: CRE-bla Hek 293T cells were suspended in assay medium (DMEM containing 10% dialyzed FBS, 0.1 mM NEAA, 1 mM sodium pyruvate and 25 mM HEPES) and dispensed at 2,000 cells/5 uL /well into 1536-well black wall/clear bottom plates using a Multidrop Combi (ThermoFisher Scientific, Waltham, MA) dispenser. After the assay plates were incubated at 37 C/5% CO2 for 18 hrs, 23 nL of compounds dissolved in DMSO, positive controls or DMSO only was transferred to the assay plate by a pintool workstation (Kalypsys, San Diego, CA). After the plates were incubated at 37 C/5% CO2 for 3 hrs, 1 uL of LiveBLAzer B/G FRET substrate (Invitrogen, Carlsbad, CA) was added to each well using Bioraptr Flying Reagent Dispenser (FRD, Aurora Discovery, San Diego, CA). The plates were incubated at room temperature for 2 h.", "values": [
      {"smiles": "NNc1nc(-c2ccc(N)cc2)cs1", "activation": "-2.07%"},
      {"smiles": "NNC(=O)CCCCC(=O)NN", "activation": "0.487%"},
      {"smiles": "NO", "activation": "-0.0766%"},
      {"smiles": "O=C1Nc2ccc([N+](=O)[O-])cc2C1=O", "activation": "13.7%"},
      {"smiles": "Clc1ccc2nsnc2c1NC1=NCCN1", "activation": "-1.97% [at 42.5 µM]"},
      {"smiles": "O=C1CC[C@@H](C(=O)O)N1", "activation": "-1.27% [at 42.5 µM]"},
      {"smiles": "CCC(CC)Nc1ccc(C)c(C)c1", "activation": "0.0918%"},
      {"smiles": "CCCCCC(CO)CCC", "note": "(stereo not given)", "activation": "0.762%"},
      {"smiles": "CC(=O)[O][Al]", "activation": "1.47%"},
      {"smiles": "O=C(O)c1ccc(O)c(O)c1", "activation": "1.4%"},
      {"smiles": "O=S(=O)(O)c1cc(S(=O)(=O)O)c2ccc3c(S(=O)(=O)O)cc(S(=O)(=O)O)c4ccc1c2c43", "activation": "0.24% [at 19 µM]"},
      {"smiles": "Cc1ccc(C(C)C)cc2c(C)ccc1-2", "activation": "-2.36% [at 42.5 µM]"},
      {"smiles": "N#CCCCC(C#N)CCC#N", "note": "(stereo not given)", "activation": "-1.44%"},
      {"smiles": "CC1(C)O[C@@H]2C[C@H]3[C@@H]4CCC5=CC(=O)CC[C@]5(C)[C@@]4(F)[C@@H](O)C[C@]3(C)[C@]2(C(=O)CCl)O1", "activation": "4.35% [at 42.5 µM]"},
      {"smiles": "CCN(Cc1cccc(S(=O)(=O)O)c1)c1ccc(C(=C2C=CC(=[N+](CC)Cc3cccc(S(=O)(=O)O)c3)C=C2)c2ccc(O)cc2S(=O)(=O)[O-])cc1", "activation": "0.721% [at 42.5 µM]"},
      {"smiles": "C=Cc1c(C)c2cc3[nH]c(cc4nc(cc5nc(cc1[nH]2)C(C)=C5CCC(=O)O)C(CCC(=O)O)=C4C)c(C)c3C=C", "activation": "0.0614% [at 42.5 µM]"},
      {"smiles": "COC(=O)C1=C(C)NC(C)=C(C(=O)OC(C)C)C1c1cccc2nonc12", "note": "(stereo not given)", "activation": "-0.395% [at 42.5 µM]"},
      {"smiles": "Sc1nc2ccccc2s1", "activation": "-0.198%"},
      {"smiles": "Cc1ccc(Nc2nccc(N(C)c3ccc4c(C)n(C)nc4c3)n2)cc1S(N)(=O)=O", "activation": "11.9% [at 42.5 µM]"},
      {"smiles": "CCCCCCCCOC(=O)c1cc(O)c(O)c(O)c1", "activation": "11.4%"},
      {"smiles": "COc1nc(N)nc2c1ncn2[C@@H]1O[C@H](CO)[C@@H](O)[C@@H]1O", "activation": "0.431% [at 42.5 µM]"},
      {"smiles": "COc1cc(Cl)c(OC)cc1N", "activation": "1.32%"},
      {"smiles": "CC(=O)O[Si](C)(OC(C)=O)OC(C)=O", "activation": "-1.07%"},
      {"smiles": "CC(=O)c1ccc[nH]1", "activation": "1.32%"},
      {"smiles": "CCCC(CC)CCCCCCCN", "note": "(stereo not given)", "activation": "-3.47%"},
      {"smiles": "CN(C)CCCN1c2ccccc2CCc2ccccc21", "Potency": "inactive"},
      {"smiles": "CC1=C(Br)C(=O)C(Br)=C/C1=C(/c1ccccc1S(=O)(=O)O)c1cc(Br)c(O)c(Br)c1C", "activation": "-1.06% [at 42.5 µM]"},
      {"smiles": "CN(C)C(=O)Oc1cccc([N+](C)(C)C)c1", "activation": "0.434% [at 42.5 µM]"},
      {"smiles": "Clc1cccc(-c2cc(Cl)cc(Cl)c2)c1", "activation": "-0.201%"},
      {"smiles": "C=CCN(CC=C)CC=C", "activation": "-1.19%"},
      {"smiles": "COC1CCC=CO1", "note": "(stereo not given)", "activation": "-0.371%"},
      {"smiles": "S=C(S)NCCNC(=S)S", "activation": "-0.0634%"},
      {"smiles": "CC(C)(C)c1ccc(-c2ccc(C(C)(C)C)cc2)cc1", "activation": "1.25%"},
      {"smiles": "O=C(O)/C=C/c1ccc(O)c(O)c1", "activation": "2.37%"},
      {"smiles": "CCC(C)(CN(C)C)OC(=O)c1ccccc1", "note": "(stereo not given)", "activation": "-0.0828% [at 42.5 µM]"},
      {"smiles": "CC(C)(C)C(O)/C=C/c1ccc2c(c1)OCO2", "note": "(stereo not given)", "activation": "4.03% [at 42.5 µM]"},
      {"smiles": "COC(=O)C1=C(C)NC(C)=C(C(=O)OCCc2ccc(N3CCN(C(c4ccccc4)c4ccccc4)CC3)cc2)C1c1cccc([N+](=O)[O-])c1", "note": "(stereo not given)", "activation": "-1.16% [at 42.5 µM]"},
      {"smiles": "CCO[Si](CCCS)(OCC)OCC", "activation": "1.2%"},
      {"smiles": "NCCCN(CCO)CCO", "activation": "2.07%"},
      {"smiles": "Nc1nc(F)nc2c1ncn2[C@@H]1O[C@H](CO)[C@@H](O)[C@@H]1O", "activation": "-0.296% [at 42.5 µM]"}
    ]}
  ]
}
